# Data: PubChem BioAssay (EPA / NIEHS)
# The source made the active and inactive calls. Rule for the calls: active = hit-call score of the fitted dose curve at least 0.9, where 1 is the maximum; inactive = score below 0.9.
# Test: ATG_TCF_b_cat_CIS: Attagene CIS-FACTORIAL HepG2 Assay for human T-Cell-Factor with beta-catenin (TCF/b-cat) (AID 2282965)
# Settings: HepG2 TCF/beta-catenin cis-reporter transcription, actives raise or lower the signal
# Method: ATG_CIS is a cell-based, multiplexed-readout assay that uses HepG2, a human liver cell line, with measurements taken at 24 hours after chemical dosing in a 24-well plate.ATG_TCF_b_cat_CIS is one of 52 assay component(s) measured or calculated from the ATG_CIS assay. It is designed to make measurements of mRNA induction, a form of inducible reporter, as detected with fluorescence intensity signals by Reverse transcription polymerase chain reaction (RT-PCR) and Capillary electrophoresis technology.Data from the assay component ATG_TCF_b_cat_CIS was analyzed into 1 assay endpoint. This assay endpoint, ATG_TCF_b_cat_CIS, was analyzed with bidirectional fitting relative to DMSO as the negative control and baseline of activity. Using a type of inducible reporter, measures of mRNA for gain or loss-of-signal activity can be used to understand the reporter gene at the transcription factor-level as they relate to the gene TCF7 and TCF7L2 and LEF1 and TCF7L1. Furthermore, this assay endpoint can be referred to as a primary readout, because this assay has produced multiple assay endpoints where this one serves a reporter gene function. To generalize the intended target to other relatable targets, this assay endpoint is annotated to the dna binding intended target family, where the subfamily is HMG box protein.
# Human liver HepG2 cells are transiently transfected with multiple reporter transcription units (MRTUs) in 6-well plates using FuGene 6 reagent (Roche; 3 ml FuGene/1 mg DNA). The MRTU constructs are regulated by a cis-regulating element (promoter). […] A major difference between the CIS and TRANS system is that in CIS activities of endogenous TFs are measured, whereas the TRANS assay evaluates changes in activities of exogenous, chimeric NR-Gal4 proteins. […] At the end of 24 hour incubation, total RNA was isolated using TriZol reagent (Invitrogen). The isolated RNA is then reverse-transcribed using oligo(dT) primer and Mo-MLV reverse transcriptase (Invitrogen) with DNAse I (Ambion) treatment for 30 min. The one-tenth of the produced cDNA was amplified by PCR using Taq DNA polymerase (Invitrogen) and two reporter sequence-specific primers. The PCR products were fluorescently labeled by primer extension with 6-arboxyfluorescein (6-FAM) 5'-labeled reporter sequence-specific primer (2 min at 95 C, 20 s at 68 C and 10 min at 72 C) and these products were digested with 5U of HpaI (New England Biolabs) for 2h at 37 C. The fragments were purified using Qiaquick PCR columns (Qiagen), analyzed on an ABI 3130xL genetic analyzer (Applied Biosystems) with peak positions identified by using a set of X-rhodamine (ROX)-labeled MapMarker1000 molecular weight standards (BioVentures). The raw capillary electrophoresis data was processed using Attagraph software (Attagene).
Structure (SMILES),outcome,AC50
CC(C)(C)c1n[nH]c(=O)n(N)c1=O,inactive,
O=P(O)(O)Oc1ccccc1,inactive,
Cn1c([N+](=O)[O-])cnc1COC(N)=O,inactive,
O=S(=O)(O)c1cc(S(=O)(=O)O)c2ccc3c(S(=O)(=O)O)cc(S(=O)(=O)O)c4ccc1c2c43,inactive,
CCN(CC#N)c1cccc(C)c1,inactive,
CCCCC/C=C\C/C=C\CCCCCCCC(=O)OC,inactive,
CC(=O)CC(N)=O,inactive,
CC(C)(C)c1ccc(-c2ccc(C(C)(C)C)cc2)cc1,inactive,
CCCCNc1ccc(NCCCC)c2c1C(=O)c1ccccc1C2=O,inactive,
OCCCS,inactive,
COc1cc(C)ccc1C(C)C,inactive,
COc1ccc(-c2coc3cc(O)ccc3c2=O)cc1,inactive,
C(=CC=Nc1ccccc1)C=CNc1ccccc1,inactive,
Cc1cc(C)c(C)c(C)c1,inactive,
[Cl][In]([Cl])[Cl],inactive,
c1ccc(CNCc2ccccc2)cc1,inactive,
COc1cc(NC(=O)CC(C)=O)c(OC)cc1Cl,inactive,
CCCOCCOCCOCCO,inactive,
CCCCC(CC)COC(=O)c1ccccc1O (stereo not given),inactive,
NC(=O)N=NC(N)=O,inactive,

Structure (SMILES),outcome,AC50
CCCCCCCCCCCCCCCC(=O)OCC,inactive,
CCCCCCCCCCOC(C)=O,inactive,
CNC(=S)N(C)C,inactive,
O=C(Nc1ccccc1)c1ccccc1O,inactive,
CCOC(=O)N1CCC(=C2c3ccc(Cl)cc3CCc3cccnc32)CC1,,8.07 µM (active)
O=C(Nc1cccc(C(F)(F)F)c1)c1cc(Br)cc(Br)c1O,,128 µM (active)
CC(C)(c1cc(Br)c(OCCO)c(Br)c1)c1cc(Br)c(OCCO)c(Br)c1,,7.14 µM (active)
CC(=O)C=CC1C(C)=CCC(C)C1(C)C (stereo not given),inactive,
S=C(NC1CCCCC1)NC1CCCCC1,inactive,
COC(=O)c1ccc2cc(C(=O)OC)ccc2c1,inactive,
CC1=Nc2ccc3ccccc3c2C1(C)C,inactive,
C=C[Si](OC(C)=O)(OC(C)=O)OC(C)=O,inactive,
C=C(C)C(=O)OCCO,inactive,
OC1CCCC1,inactive,
C=CCCCCCCCCC(=O)OCCCC,inactive,
C=CC(=O)OCC(Br)CBr (stereo not given),,44.2 µM (active)
CC(=O)OC(C)C,inactive,
NC(=O)OCC(COC(N)=O)c1ccccc1,inactive,
CCCCCCCCO[C@@H]1O[C@H](CO)[C@@H](O)[C@H](O)[C@H]1O,inactive,
C=C(C)C(=O)OCC(C)C,inactive,
